MITF primary: human MITF inhibition, primary screen; AlphaScreen MITF homodimerization, bead proximity signal; inhibition, % at 2.6 µM; actives 0.91% (n = 650,000); AID 1259374; in the data active = inhibition above about 50%
TEAD-YAP block: TEAD-YAP interaction inhibition. actives 1.4% (n = 640,000). AID 1259422. HEK-TIYL cells, TEAD-Gal4/YAP UAS-luciferase luminescence. inhibition, % at 9.12 µM; in the data active = inhibition above about 32%
FBW7 activator: activators of human E3 ligase FBW7. actives 0.13% (n = 650,000). normalized activity (activation), % at 26.1 µM. AlphaScreen FBW7–phospho-cyclin E peptide binding, activator screen. Q969H0; in the data active = normalized activity above about 1.9%;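 also: purified mutant Fbw7 with reduced substrate affinity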
Target sequence (Q969H0 whole entry, looked up): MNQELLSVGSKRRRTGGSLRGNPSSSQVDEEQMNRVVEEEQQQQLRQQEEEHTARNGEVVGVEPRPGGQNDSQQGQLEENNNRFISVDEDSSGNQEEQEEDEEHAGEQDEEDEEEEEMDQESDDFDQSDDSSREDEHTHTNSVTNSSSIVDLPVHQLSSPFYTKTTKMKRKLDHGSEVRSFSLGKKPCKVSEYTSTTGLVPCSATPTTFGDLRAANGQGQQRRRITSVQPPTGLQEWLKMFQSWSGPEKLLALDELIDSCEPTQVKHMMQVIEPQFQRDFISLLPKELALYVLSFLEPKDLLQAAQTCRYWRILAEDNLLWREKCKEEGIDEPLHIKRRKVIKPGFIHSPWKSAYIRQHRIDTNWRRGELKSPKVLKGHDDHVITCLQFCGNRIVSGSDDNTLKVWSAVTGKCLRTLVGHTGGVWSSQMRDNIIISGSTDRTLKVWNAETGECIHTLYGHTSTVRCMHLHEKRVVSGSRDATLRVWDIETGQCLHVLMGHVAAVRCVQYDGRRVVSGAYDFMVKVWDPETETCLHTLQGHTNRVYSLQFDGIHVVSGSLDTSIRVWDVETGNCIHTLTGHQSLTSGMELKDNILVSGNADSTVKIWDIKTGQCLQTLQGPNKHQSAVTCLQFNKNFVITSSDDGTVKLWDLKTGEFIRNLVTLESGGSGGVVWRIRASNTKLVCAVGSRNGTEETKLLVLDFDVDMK
GPR151 activ: human GPR151 activation; actives 1% (n = 650,000); AID 1508602; activation, % at 11.2 µM; Q8TDV0; PathHunter beta-arrestin GPR151 cells, luminescence; in the data active = activation above about 4.9%
MITF inh conf: confirmation of human MITF inhibitors; shares compounds with MITF primary; AlphaScreen MITF homodimerization, biotin/His-MITF beads; inhibition, % at 2.6 µM; actives 16% (n = 4,700); AID 1259372;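 active = inhibition above a cutoff derived from the DMSO control wells, cut at about 28% in these data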;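 also: inhibitors lower the bead chemiluminescence by keeping MITF from dimerizing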
AlphaScreen DR: counter-screen: compounds optically interfering with AlphaScreen; shares compounds with MITF primary; actives 6% (n = 480); AlphaScreen optical interference counterscreen, cell-free; IC50, µM; call rule not given here
AS interf ctr: counter-screen: compounds optically interfering with AlphaScreen. actives 7.6% (n = 4,700). LysRS AlphaScreen counterscreen, signal interference, triplicate. shares compounds with MITF primary. inhibition, % at 2.6 µM;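 active = inhibition above a cutoff derived from the DMSO control wells, cut at about 30% in these data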
Of the large screens only hits and unclear results are named; the others gave an inactive call (follow-up assays come after a bar, where shown). An excerpt weighted towards active compounds, which were near 3.5% of everything screened.

O=C(/C=C/c1ccco1)ON1C(=O)c2ccccc2C1=O	MITF primary 55.9 | MITF inh conf 34.5 | AlphaScreen DR inactive | AS interf ctr inactive
CC(=O)N(C)c1ccc(OCC(O)CN2CCN(C)CC2)cc1 (stereo unspecified)	MITF primary 60 | MITF inh conf inactive | AS interf ctr inactive
COc1cccc(CN2CCCCC2c2cccnc2)c1OC (stereo unspecified)	MITF primary 73 | MITF inh conf inactive | AS interf ctr inactive
CC(=O)c1ccc(-c2ccc(C=C3C(=O)N(C)C(=S)N(C)C3=O)o2)cc1	none
CCS(=O)(=O)N1CCN(Cc2ccccc2OC)CC1	MITF primary 57.8 | MITF inh conf inactive | AS interf ctr inactive
COc1cc(OC)cc(C(=O)N(C)CCc2ccccn2)c1	MITF primary 71 | MITF inh conf inactive | AS interf ctr inactive
CCN(CC)CCCNC(C)C(=O)Nc1cc(C)on1 (stereo unspecified)	MITF primary 80 | MITF inh conf inactive | AS interf ctr inactive
COc1ccc(CCC(=O)N2CCC(Cn3c(C)nc4ccccc43)CC2)cc1	MITF primary 77.8 | MITF inh conf inactive | AS interf ctr inactive
Cc1ccc(CN2CCN(Cc3ccccn3)CC2)cc1	MITF primary 68 | MITF inh conf inactive | AS interf ctr inactive
COCCNCCOc1c(Cl)cc(C)cc1Br	MITF primary 64 | MITF inh conf inactive | AS interf ctr inactive
CCCCn1c(SC(CC)C(=O)NCc2cccnc2)nc2ccsc2c1=O (stereo unspecified)	none
Cn1cccc1CN1CCN(C(=O)c2ccccc2F)CC1	MITF primary 54 | MITF inh conf inactive | AS interf ctr inactive
C=CCc1cc(Cl)ccc1OCCOCCNCCOC	MITF primary 56.5 | MITF inh conf 41.8 | AlphaScreen DR inactive | AS interf ctr inactive
c1ccc2cc(-c3cnc4ccc(NCCCN5CCOCC5)nn34)ccc2c1	none
O=C(Nc1nc(-c2ccccn2)cs1)C12CC3CC(CC(O)(C3)C1)C2	MITF primary 54.5 | MITF inh conf 60.9 | AS interf ctr 100.3
CCOC(=O)c1c(C)n(C)c2ccc(OCC(O)CN3CCCCC3)cc12 (stereo unspecified)	MITF primary 54 | MITF inh conf inactive | AS interf ctr inactive
COc1ccccc1NC(=O)C1CC(=O)Nc2ncnn21 (stereo unspecified)	none
CC(=O)Nc1sc(/C(C#N)=C/c2ccc(C)o2)nc1-c1ccc(C)cc1	none
CCCNc1cc(-c2cccs2)ncn1	none
O=C(O)c1ccc(C(=O)O)c(-c2ccccc2)c1	none
Cc1ccc(C2(O)CC3CCC(C2)N3c2cc(C)nc(N)n2)cc1 (stereo unspecified)	none
CC(=O)Nc1ccc(NC(=O)C/C(C)=N/NC(=O)c2cc(N)cc([N+](=O)[O-])c2)cc1	none
COc1cc(OC)cc(C(=O)N2CCN(Cc3ccccc3Cl)CC2)c1	MITF primary 60 | MITF inh conf inactive | AS interf ctr inactive
CCOC(=O)c1c(NC(=O)CN2CCN(CC)CC2)sc2c1CCC2	MITF primary 80 | MITF inh conf inactive | AS interf ctr inactive
CCN1CCN(CCOc2ccc3ccccc3c2Br)CC1	MITF primary 60.3 | MITF inh conf inactive | AS interf ctr inactive
O=C(CN1CCOCC1)Nc1ccccc1N1CCOCC1	MITF primary 87.1 | MITF inh conf inactive | AS interf ctr inactive
O=C(Nc1cccs1)N1CCC(Cn2cnc3ccccc32)CC1	none
NC(=O)n1c(CCC(=O)O)nc2sc3c(c2c1=O)CCC3	MITF primary 77.7 | MITF inh conf 72.7 | AlphaScreen DR inactive | AS interf ctr inactive
NC(=S)N/N=C/c1c(O)ccc2ccccc12	MITF primary 78
Cc1cc(-c2cncnc2C2CCCN(CC(N)=O)C2)on1 (stereo unspecified)	none
CCSc1nc2sccn2c(=O)c1C(=O)Nc1cc(-c2ccccc2)nn1C	none
CC1CCCCC1Nc1ncnc2sccc12 (stereo unspecified)	MITF primary 64 | MITF inh conf inactive | AS interf ctr inactive
CC1CCN(Cc2csc(N)n2)CC1	MITF primary 53 | MITF inh conf inactive | AS interf ctr inactive

Source: PubChem BioAssay
